# Results taken from ChEMBL document CHEMBL3988442, “University of Dundee, Small-Polar-MMV Screening Library” (2021).
# Biological target: Sialic acid-binding Ig-like lectin 9 (Homo sapiens) (UniProt Q9Y336)
# Assay: Hs-Siglec9 ALPHAscreen SOP 20170721
# Design: scale not given: direction of the effect not stated beside the values
# Conditions: 10 µM
# Chain of Sialic acid-binding Ig-like lectin 9 (Homo sapiens) (Q9Y336 whole entry): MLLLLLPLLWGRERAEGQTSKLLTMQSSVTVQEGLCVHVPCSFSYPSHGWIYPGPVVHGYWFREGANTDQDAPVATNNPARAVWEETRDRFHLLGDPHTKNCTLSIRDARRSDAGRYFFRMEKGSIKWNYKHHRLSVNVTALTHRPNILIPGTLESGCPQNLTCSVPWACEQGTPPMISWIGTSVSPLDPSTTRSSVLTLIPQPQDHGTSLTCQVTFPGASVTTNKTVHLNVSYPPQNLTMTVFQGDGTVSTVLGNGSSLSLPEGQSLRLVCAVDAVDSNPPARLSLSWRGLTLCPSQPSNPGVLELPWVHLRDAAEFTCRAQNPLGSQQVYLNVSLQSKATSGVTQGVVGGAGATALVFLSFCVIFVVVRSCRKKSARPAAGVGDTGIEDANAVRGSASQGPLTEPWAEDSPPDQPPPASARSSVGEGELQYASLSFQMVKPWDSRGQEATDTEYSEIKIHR
row,SMILES,Percent Effect [%]
1,COCC1CC2(CCN(C(=O)c3cccn3C)CC2)CN1C(C)C (centres undefined),-2.06
2,CCN(Cc1cccc(Cl)c1)Cn1nc(C)c2c(C)onc2c1=O,2.84
3,CC(C)c1nc(CC(=O)Nc2nc(CN3CCCCCC3)cs2)cs1,-10.6
4,COc1cccc(CN(C)S(=O)(=O)N2CCOCC2)c1,-0.478
5,Cc1nn(C)c(N(C)C)c1CNCc1cccc(OCCN(C)C)c1,5.4
6,Cc1ccc(CNC(=O)CCSCc2csc(C)n2)cn1,-3.29
7,CCO[C@@H]1CC[C@H]2[C@H]1OCCN2C(=O)C1CCOCC1,5.16
8,CCC1CCCCN1C(=O)c1ccc2[nH]nnc2c1 (centres undefined),-0.908
9,FC(F)(F)C1CCCn2c(CNCc3ccsc3)nnc21 (centres undefined),4.99
10,CCC1(CC)Cc2ccccc2-c2nc(NCCO)[nH]c(=O)c21,1.17
11,Cc1nc(C)n(CC2CCCCN2CCC(=O)Nc2cc(C)on2)n1 (centres undefined),1.14
12,Cc1nc(C)n(CC2CN(CC(=O)Nc3nccs3)CCO2)n1 (centres undefined),15.8
13,CC(NC(=O)NCCOc1ccc(F)c(F)c1)c1nncn1C (centres undefined),5.57
14,COCCNc1nc(C2CCCC2)nc2c1CCNCC2,-1.74
15,Cc1ccc(CNS(=O)(=O)CC2=NC(=O)n3cccc3C2=O)cc1,4.14
16,CCS(=O)(=O)N(C)C(=O)c1cc(C)n(-c2cccc(OC)c2)c1C,7.26
17,Cn1ncc2c(=O)[nH]c(CN(Cc3ccco3)C3CCCC3)nc21,6.27
18,O=C(CS(=O)(=O)CC1CCCCC1)NC1CCCCNC1=O (centres undefined),5.38
19,CC(N(C)Cc1nc2c(cnn2C)c(=O)[nH]1)C(C)(C)C (centres undefined),2.57
20,CC(C)c1nc(C2CCCN2C(=O)c2nccnc2N)no1 (centres undefined),23.1

row,SMILES,Percent Effect [%]
1,O=C1CC(N(C(=O)c2ccc3c(c2)CCC3)C2CC2)C(=O)N1 (centres undefined),-3.45
2,CCn1cnnc1CNC(=O)N1CCC(Cc2cccnc2)CC1,1.86
3,CC(NC(=O)NCc1cccc(N2CCCC2=O)c1)c1ccccc1 (centres undefined),12.6
4,O=C1N(c2ccc(F)cc2)Cc2nc(=O)n(Cc3cccc(Cl)c3)n21,4.81
5,Cc1noc2nc(C3CCN(Cc4cccnc4)CC3)cc(C(F)F)c12,1.16
6,CCOc1cccc(C(=O)NCCC(=O)Nc2ccncc2)c1,-0.438
7,O=S(=O)(Cc1ccccc1F)NCCN1CCOCC1,-5.08
8,O=C(NCCc1ccccc1)C1CCC(Cn2cnnn2)CC1 (centres undefined),6.93
9,CC(C)c1nnc2n1CCN(Cc1csc(CC(=O)N(C)C)n1)C2,3.17
10,Cc1cc(C)n(CC2CCCN2C(=O)CCc2cscn2)n1 (centres undefined),-2.27
11,CC(=O)N1CCC(C(=O)N(C)[C@@H]2CCC[C@@H](N3CCCC3)[C@@H]2O)CC1,-2.3
12,N#Cc1ccc(OCCCN2CCc3cncnc3C2)cc1,5.6
13,Cc1cnn(CCNCC(=O)NCCOc2ccccc2)c1,-1.9
14,CC(CCN1CCn2nc(CNC(=O)N(C)C)cc2C1)c1ccccc1 (centres undefined),16.6
15,COc1ccc(CN(C)Cc2nc3c(cnn3C)c(=O)[nH]2)cc1OC,3.18
16,CCOC(=O)C1CCCN(c2ccc(-c3nc(C)no3)cn2)C1 (centres undefined),19.1
17,CC1Cc2ccccc2N1Cc1occc1C(=O)OCC(N)=O (centres undefined),10.7
18,CC(C)Oc1ccccc1CNC(=O)N1CCC(n2cncn2)CC1,-3.04
19,COCC(O)CN(C)C(=O)NC1CCN(Cc2ccccn2)CC1 (centres undefined),1.62
